Compound activity (PubChem BioAssay)
TRPV1 PAM: potentiators of human vanilloid receptor 1 (TRPV1); Q8NER1; TRPV1-expressing cells, Fluo-8 calcium influx, capsaicin EC20 potentiation; potentiation, % at 8.33 µM; actives 0.02% (n = 320,000); in the data active = potentiation above about 80%; inconclusive = between about 30% and that limit; note: 0% is about no effect
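Cells expressing TRPV1 were dye-loaded with Fluo-8 and read kinetically: 10 s baseline, 3 min after compound (agonist portion), then 2 min after EC20 capsaicin (allosteric enhancer portion). Calcium-bound dye fluorescence at 480/520 nm.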
TRPV1 agonist: agonists of human vanilloid receptor 1 (TRPV1); actives 0.19% (n = 320,000); AID 540275; Q8NER1; activation, % at 8.33 µM; TRPV1-expressing cells, Fluo-8 calcium influx, agonist mode; in the data active = activation above about 80%; inconclusive = between about 30% and that limit; note: 0% is about no effect
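TRPV1-expressing cells were cultured overnight at 35.5C and loaded with Fluo-8 calcium dye for 40 to 90 min at room temperature. After a 10 s baseline, compound was added and calcium influx was read kinetically for 3 min (ex 480/em 520 nm).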
RORgamma inh: inhibitors of mouse ROR gamma transcriptional activity; actives 5.4% (n = 310,000); P51450; Potency, µM (top dose mostly 53.6 µM), for the others: top-dose activity change, negative = inhibition, usual class: inhibitors; AID 2551; Drosophila S2 Gal4-RORgamma UAS-luciferase reporter, 20 h; note: potency is the fitted concentration of half-maximal effect; % is set by controls: 0 for no effect and ±100 for the full control effect; nearly all actives have a fitted effect of over 60% in size
Target sequence (P51450 whole entry, looked up, the tested form may be a part): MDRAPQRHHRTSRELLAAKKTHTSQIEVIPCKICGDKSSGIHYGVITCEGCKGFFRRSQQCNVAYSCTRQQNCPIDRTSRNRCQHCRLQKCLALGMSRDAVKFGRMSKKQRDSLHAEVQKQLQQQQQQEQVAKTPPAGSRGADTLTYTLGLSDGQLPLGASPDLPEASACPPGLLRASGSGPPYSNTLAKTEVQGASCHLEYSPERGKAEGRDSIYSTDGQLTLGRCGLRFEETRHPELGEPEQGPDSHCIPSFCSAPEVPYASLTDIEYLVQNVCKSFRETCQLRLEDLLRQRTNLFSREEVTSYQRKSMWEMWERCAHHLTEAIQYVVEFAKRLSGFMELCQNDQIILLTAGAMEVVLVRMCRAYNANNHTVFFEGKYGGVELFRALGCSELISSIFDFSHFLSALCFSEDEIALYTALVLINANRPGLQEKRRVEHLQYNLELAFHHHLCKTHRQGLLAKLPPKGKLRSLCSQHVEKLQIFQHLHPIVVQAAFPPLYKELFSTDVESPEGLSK
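Luciferase reporter read in Schneider cells carrying Gal4-RORγ (mouse) and UAS-Photinus luciferase; cells given compound 1 h before 700 uM copper sulfate induction, then incubated 20 h at ambient temperature.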
Gal4-VP16 FLuc: counter-screen for ROR gamma inhibitors: Gal4-VP16 reporter. Potency, µM (titrated, usually from 53.6 µM), for the others: top-dose activity, negative = inhibition, hits mostly inhibitors. Drosophila S2 Gal4-VP16 UAS-luciferase, luminescence, 20 h. actives 3.5% (n = 310,000). AID 2546;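 note: Gal4-VP16 expression switched on by copper sulfate through the metallothionein promoter; potency is the fitted concentration of half-maximal effect; % is set by controls: 0 for no effect and ±100 for the full control effect; nearly all actives have a fitted effect of over 50% in size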
uPA surface inh: inhibitors of cell surface uPA generation | cell surface uPA generation assay, qHTS | Potency, µM (doses to about 38.3 µM), for the others: at the top dose activity change, negative = inhibition, hits mostly inhibitors | actives 0.31% (n = 330,000); active = well fitted inhibition curve with a large enough effect; inconclusive = small, poorly fitted or top-dose-only effect; inactive = no such curve, though single readings can be large or run the other way; tested in mouse RAW 264.7 cells; note: potency is the fitted concentration of half-maximal effect; % is set by controls: 0 for no effect and ±100 for the full control effect; nearly all actives have a fitted effect of over 55% in size
* = called active by the depositor; [ ] = remark or other dose. Shown are actives, neighbours in structure and some others; about 5.8% of the full set was active somewhere. Unless noted, calls come from the whole dose curve; as a rule, active = well fitted curve in the direction sought with a large enough effect; inconclusive = small, poorly fitted or top-dose-only effect, or another doubt; inactive = no such curve, though single readings can be large; an effect the other way counts as inactive or inconclusive.

`S=c1nc[nH]c2c1[nH]c1ccccc12` gave TRPV1 PAM 0, TRPV1 agonist -5, RORgamma inh 11µM*, Gal4-VP16 FLuc 0%[0.365 µM] and uPA surface inh -6%.
Screening COc1ccc(OC)c(/C=N/NC(=O)c2[nH]ncc2Br)c1 returned TRPV1 PAM -1, TRPV1 agonist -1, RORgamma inh 2%, Gal4-VP16 FLuc -2% and uPA surface inh 1%.
Screening Cc1ccc(-c2ccc(/C=N/NC(=S)Nc3ccccc3)o2)cc1[N+](=O)[O-] returned RORgamma inh 0.89µM* and Gal4-VP16 FLuc 13µM*.
`CC[C@H](C)[C@H]1CNC(=S)N1CC1CCN(CCC23CC4CC(CC(C4)C2)C3)CC1` gave uPA surface inh -25%.
Screening COc1ccc(C(=O)Nc2nnc(-c3ccccc3)o2)cc1OC returned TRPV1 PAM 3, TRPV1 agonist 2, RORgamma inh 0.56µM*, Gal4-VP16 FLuc 1µM* and uPA surface inh 3%.
`Nc1nonc1-n1nnc(C(=O)N/N=C/c2ccccc2Br)c1CN1CCCC1` gave TRPV1 PAM 12, TRPV1 agonist 3, RORgamma inh -2%, Gal4-VP16 FLuc 1% and uPA surface inh 0%.
For CCCCNc1nc(=S)[nH]c2cc(OC)c(OC)cc12 the results were TRPV1 PAM 4, TRPV1 agonist 1, RORgamma inh 7.9µM*, Gal4-VP16 FLuc 7.9µM* and uPA surface inh -5%.
Screening Cc1cc(C)nc(N(C#N)CC(=O)c2ccccc2)n1 returned TRPV1 PAM -13, TRPV1 agonist 0, RORgamma inh -36%, Gal4-VP16 FLuc -12% and uPA surface inh -28%.
C/C(=N\NC(=S)NC1CCCCC1)c1cccs1 was read as TRPV1 PAM -14, TRPV1 agonist inconclusive, RORgamma inh inconclusive, Gal4-VP16 FLuc 0.79µM* and uPA surface inh -1%.
Screening Cc1cc(NCCCn2ccnc2)n2nc(C)c(-c3ccccc3)c2n1 returned TRPV1 PAM -3, TRPV1 agonist 2, RORgamma inh 19% and Gal4-VP16 FLuc 14%.
For CCOc1ccc(S(=O)(=O)Nc2ccccc2C(=O)N/N=C/c2c(OC)ccc3ccccc23)cc1 the results were TRPV1 PAM -4, TRPV1 agonist 3, RORgamma inh 6.3µM*, Gal4-VP16 FLuc 5.6µM* and uPA surface inh 3%.
`S=C(Nc1ccc2c(c1)OCO2)Nc1ccccc1Cl` gave TRPV1 PAM 8, TRPV1 agonist 1, RORgamma inh inconclusive, Gal4-VP16 FLuc 8% and uPA surface inh -3%.
Cc1nc2cc(C(=O)OCC(=O)NC(C)C(C)C)ccc2n1-c1ccccc1 (stereo unspecified) was read as TRPV1 PAM -5, TRPV1 agonist -1, RORgamma inh -27%, Gal4-VP16 FLuc 28µM* and uPA surface inh -6%.
Screening O=C(CCS(=O)(=O)c1nc(-c2cccs2)cc(C(F)(F)F)n1)Nc1cc(Br)ccc1O returned TRPV1 PAM 6 and TRPV1 agonist 4.
Cc1cc(C)c2nc(NNC(=O)c3ccc(S(=O)(=O)N4CCCCC4)cc3)sc2c1 was read as TRPV1 PAM -1, TRPV1 agonist 3, RORgamma inh 3.2µM*, Gal4-VP16 FLuc 8.9µM* and uPA surface inh inconclusive.
Screening COc1ccccc1CCN1C(=S)NC(C)(C)CC1(C)O (stereo unspecified) returned TRPV1 PAM -2, TRPV1 agonist 1, RORgamma inh 2.8µM*, Gal4-VP16 FLuc 5.6µM* and uPA surface inh 13%.
For COc1ccccc1NC(=O)C(=O)N/N=C/c1cccs1 the results were TRPV1 PAM 0, TRPV1 agonist inconclusive, RORgamma inh 2µM*, Gal4-VP16 FLuc 3.2µM* and uPA surface inh -3%.
`CCN1C(=O)[C@H]2[C@H]3[C@H](O)[C@H](O)C/C(=N/OCC(C)C)[C@@H]3CC[C@@H]2C1=O` gave RORgamma inh 10%[10 µM] and Gal4-VP16 FLuc -7%[10 µM].
`COc1cc(C(=O)Nc2ccc(-c3nc4cc(C)ccc4o3)c(O)c2)cc(OC)c1OC` gave TRPV1 PAM 3, TRPV1 agonist 0, RORgamma inh 3.5µM*, Gal4-VP16 FLuc -22% and uPA surface inh 3%.
`COc1ccc(/C=N/NC(=O)Cc2ccc(Cl)cc2)cc1OC` gave TRPV1 PAM -3, TRPV1 agonist 0, RORgamma inh 17%, Gal4-VP16 FLuc 6% and uPA surface inh -12%.
Screening COc1ccc(/C=N/NC(=O)c2ccc(CSc3nc(C)cc(C)n3)cc2)cc1O returned TRPV1 PAM -22, TRPV1 agonist inconclusive, RORgamma inh 23%, Gal4-VP16 FLuc -2% and uPA surface inh -15%.
For Cc1nc(N/N=C/c2ccccn2)sc1C the results were TRPV1 PAM -16, TRPV1 agonist 14, RORgamma inh 0.11µM*, Gal4-VP16 FLuc 0.5µM* and uPA surface inh -13%.
Screening S=c1[nH]nc(-c2ccccn2)n1/N=C/c1ccccc1 returned TRPV1 PAM -6, TRPV1 agonist 1, RORgamma inh inconclusive, Gal4-VP16 FLuc -3% and uPA surface inh -2%.
For Cc1ccc(OCCCc2c(C)n[nH]c2C)cc1 the results were TRPV1 PAM 2, TRPV1 agonist 10, RORgamma inh 11µM*, Gal4-VP16 FLuc inconclusive and uPA surface inh -6%.
Screening CN(C)c1ccc(NC(=S)c2ccccn2)cc1 returned TRPV1 PAM -21, TRPV1 agonist inconclusive, RORgamma inh 0.28µM*, Gal4-VP16 FLuc 0.63µM* and uPA surface inh -8%.
`OC1CCN(C(=S)Nc2ccc(Nc3ccccc3)cc2)CC1` gave TRPV1 PAM 26, TRPV1 agonist 0, RORgamma inh -30%, Gal4-VP16 FLuc 0%[10 µM] and uPA surface inh -3%.
`Cc1cc2ccccc2n1CCNC(=O)C(C)Oc1ccccc1` (stereo unspecified) gave TRPV1 PAM -33, TRPV1 agonist -3, RORgamma inh 7.1µM*, Gal4-VP16 FLuc inconclusive and uPA surface inh 14%.
C=CCc1cc(OC)c(O)c(C(=O)NCCO)c1 was read as RORgamma inh 12% and Gal4-VP16 FLuc -1%.
`Cc1c(CCC(=O)NCCCn2ccnc2)c(=O)oc2cc3oc4c(c3cc12)CCCC4` gave TRPV1 PAM -10, TRPV1 agonist 18, RORgamma inh 1.3µM*, Gal4-VP16 FLuc 16µM* and uPA surface inh inconclusive.
`COc1ccccc1C/C(N)=N/OC(=O)/C=C/c1ccccc1` gave TRPV1 PAM -5, TRPV1 agonist 6, RORgamma inh 5.6µM*, Gal4-VP16 FLuc -26% and uPA surface inh 0%.
Screening COc1cc(NC(=O)CSCc2ccc(Cl)cc2)c(C(=O)O)cc1OC returned TRPV1 PAM 15, TRPV1 agonist 1, RORgamma inh -12%, Gal4-VP16 FLuc -2% and uPA surface inh 0%.
